Screening results from PubChem.
TDP1 cell CPT – DT40-hTDP1 cell growth loss with CPT; chicken DT40 Tdp1-/-;hTDP1 cells + 20 nM CPT, ATP luminescence, 48 h; Potency, µM (doses to about 46.2 µM), hits mostly inhibitors; actives 12% (n = 420,000); AID 686979; note: nearly all actives have a fitted effect of over 55% in size
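Chicken DT40 Tdp1-/- cells stably complemented with human TDP1 were seeded at 400 cells/well in medium containing 20 nM camptothecin, exposed to pin-transferred compounds, and grown at 37 °C for at least 48 hr. Viability was read as ATP luminescence.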
TGFb SMAD3 inh – TGF-b pathway inhibition; HepG2 CAGA-GFP TGF-b/SMAD3 reporter, GFP fluorescence, 18 h; TGF-beta stimulated, 500 pg/mL final; Potency, µM (top dose mostly 46.1 µM), most hits filed as inhibitors; actives 1.2% (n = 410,000); AID 588855; note: nearly all actives have a fitted effect of over 65% in size
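First, reporter cells (HEPG2 CAGA-GFP) rested 2 h at 37 degrees C. Next, compounds were pinned in and TGF-beta added to 500 pg/mL final. After 18 h, GFP was imaged per cell and summed per well.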
TDP1 cell noCPT – qHTS for Inhibitors of human tyrosyl-DNA phosphodiesterase 1 (TDP1): qHTS in cells in absence of CPT; DT40 Tdp1-/- hTDP1 cells, no CPT, ATP luminescence, 48 h; Potency, µM (top dose mostly 46.2 µM), most hits filed as inhibitors; actives 15% (n = 420,000); AID 686978, 2013; note: nearly all actives have a fitted effect of over 55% in size
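Camptothecin absent (DMSO only). Human TDP1-complemented DT40 knockout cells, 400 cells/well, 37 °C for minimum 48 hr; ATP measured via CellTiter-Glo, 30 min dark incubation, luminescence.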
S2 tox – cell viability loss in ATXN counter-screen | actives 0.49% (n = 400,000) | S2 cells (HEK-293 line with an ATXN2-luciferase reporter) viability, CellTiter-Fluor protease fluorescence, 24 h | AID 651635 | Potency, µM (titrated, usually from 56.7 µM), most hits filed as cytotoxic; note: nearly all actives have a fitted effect of over 40% in size
HepG2 viability – kills HepG2 cells in TGF-b inhibitor counter-screen; Potency, µM (top dose mostly 46.1 µM), usual class: cytotoxic; HepG2 CAGA-GFP viability, ATP luminescence, 18 h; actives 0.76% (n = 410,000)
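HepG2 CAGA-GFP cells (1000/well, DMEM with 1% FBS) received compound, then TGF-beta at 500 pg/mL final, and were incubated 18 hours at 37 degrees C. Viability was read by CellTiter-Glo luminescence. Media-only wells were set as complete cell-killing and DMSO as no toxicity.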
ATXN2 expr inh – ATXN2 expression inhibition. HEK-293 ATXN2-luciferase reporter, luminescence, 24 h. Potency, µM (highest dose often 57 µM), hits mostly inhibitors. actives 0.72% (n = 360,000). AID 1745845; note: nearly all actives have a fitted effect of over 55% in size
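ATXN2-luciferase reporter cells (luciferase flanked by upstream and downstream ATXN2 gene portions) were treated 24 h at 37 °C with compounds at up to 57 uM. SteadyGlo luminescence gave expression; GF-AFC fluorescence gave viability.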
Hits are given with their value; [ ] = another dose, or the depositor's remark. Compounds with a hit are over-represented: about 17% of the library has one in this group of screens. Calls come from the whole dose curve; as a rule, active = well fitted curve in the direction sought with a large enough effect; inconclusive = small, poorly fitted or top-dose-only effect, or another doubt; inactive = no such curve, though single readings can be large; an effect the other way counts as inactive or inconclusive.

For CCC(Sc1nnc2c3ccccc3n(CC)c2n1)C(=O)Nc1ccc(NC(C)=O)cc1 (stereo unspecified) the results were TDP1 cell CPT inconclusive, TGFb SMAD3 inh inactive, TDP1 cell noCPT 21µM and HepG2 viability inactive.
For CCc1nnc(NC(=O)CSc2nc3c(c(=O)n2CC)SC(C)C3)s1 (stereo unspecified) the results were TDP1 cell CPT 18µM, TGFb SMAD3 inh inactive, TDP1 cell noCPT 12µM, S2 tox inactive, HepG2 viability inactive and ATXN2 expr inh inactive.
`O=C1C=CC(=Nc2ccc(F)cc2)O1` gave TDP1 cell CPT 2.31µM, TGFb SMAD3 inh inactive, TDP1 cell noCPT 4.61µM, S2 tox inactive, HepG2 viability inactive and ATXN2 expr inh inactive.
`Cc1ccnn1-c1ccc(C(=O)OCC(=O)Nc2ccc(F)cc2)cc1` gave TDP1 cell CPT inactive, TGFb SMAD3 inh inactive, TDP1 cell noCPT inactive, S2 tox inactive, HepG2 viability inactive and ATXN2 expr inh inactive.
Screening CCCCNc1c(-c2ccc(OC)c(SC3CCCCC3)c2)nc2ccc(C)cn12 returned TDP1 cell CPT 5.8µM, TGFb SMAD3 inh 18µM, TDP1 cell noCPT 8.2µM, S2 tox 10µM, HepG2 viability 13µM and ATXN2 expr inh 25µM.
Screening O=C(C1CCC1)N1CCc2cc(S(=O)(=O)NCc3ccc(F)cc3)ccc21 returned TDP1 cell CPT inconclusive, TGFb SMAD3 inh inactive, TDP1 cell noCPT inactive, S2 tox inactive, HepG2 viability inactive and ATXN2 expr inh inactive.
`Cc1nc2cc(-c3ccccc3)nn2c(C)c1CCC(=O)Nc1ccc(F)cc1F` gave TDP1 cell CPT 10µM, TGFb SMAD3 inh inconclusive, TDP1 cell noCPT 12µM, S2 tox inactive, HepG2 viability inactive and ATXN2 expr inh inactive.
For O=C(NCCCc1ccccc1)C1CCN(c2nnc(-n3cccc3)s2)CC1 the results were TDP1 cell CPT inconclusive, TGFb SMAD3 inh inconclusive, TDP1 cell noCPT inconclusive, S2 tox inactive, HepG2 viability inactive and ATXN2 expr inh inactive.
Screening C=CC[C@@H](CC(=O)N[C@H](CO)Cc1ccccc1)C(=O)N[C@@H](COC(=O)[C@@H](CC=C)CC(=O)OC(C)(C)C)Cc1ccccc1 returned TDP1 cell CPT 16µM, TGFb SMAD3 inh inactive, TDP1 cell noCPT inconclusive, S2 tox inconclusive, HepG2 viability inactive and ATXN2 expr inh inactive.
Cc1cccc(C)c1OC(=O)CN1C(=O)c2ccccc2C1=O was read as TDP1 cell CPT inactive, TGFb SMAD3 inh inactive, TDP1 cell noCPT inactive, S2 tox inactive, HepG2 viability inactive and ATXN2 expr inh inactive.
For Cc1cc2[nH]c3ccccc3c2c(C)n1 the results were TDP1 cell CPT inconclusive, TGFb SMAD3 inh inconclusive, TDP1 cell noCPT 16µM, S2 tox inactive, HepG2 viability inactive and ATXN2 expr inh inconclusive.
COC(=O)NCC(c1cccnc1)N1CCN(c2ccccc2F)CC1 (stereo unspecified) was read as TDP1 cell CPT inactive, TGFb SMAD3 inh inactive, TDP1 cell noCPT inactive, S2 tox inactive, HepG2 viability inactive and ATXN2 expr inh inactive.
Screening COCC(=O)N1CCC[C@@]2(CCN(C(=O)Nc3ccc(OC)cc3)C2)C1 returned TDP1 cell CPT inactive and TDP1 cell noCPT inactive.
Screening COC(=O)c1ccsc1NC(=O)CSc1nnnn1-c1ccccc1SC returned TDP1 cell CPT 11.2µM, TGFb SMAD3 inh inactive, TDP1 cell noCPT inconclusive, S2 tox inactive, HepG2 viability inactive and ATXN2 expr inh inactive.
Screening Cc1cc(OCC(=O)OCC(=O)N2CCc3ccccc3C2)ccc1Cl returned TDP1 cell CPT inactive, TGFb SMAD3 inh inactive, TDP1 cell noCPT inactive, S2 tox inactive, HepG2 viability inactive and ATXN2 expr inh inactive.
Screening C=CCNC1=C(Cl)C(=O)c2ccccc2C1=O returned TDP1 cell CPT 15µM, TGFb SMAD3 inh inconclusive, TDP1 cell noCPT 16µM, S2 tox inactive, HepG2 viability 13µM and ATXN2 expr inh inactive.
`CC(CCc1ccccc1)NC(=O)Cn1c(=O)nc(-c2ccccc2)c2ccccc21` (stereo unspecified) gave TDP1 cell CPT inactive, TGFb SMAD3 inh inactive, TDP1 cell noCPT inactive and HepG2 viability inactive.
`COc1cc(/C=C/C(=O)OCC(=O)NC(C)c2ccccc2)cc(OC)c1OC` (stereo unspecified) gave TDP1 cell CPT inactive, TGFb SMAD3 inh inactive, TDP1 cell noCPT inactive, S2 tox inactive, HepG2 viability inactive and ATXN2 expr inh inactive.
`COc1ccc(Nc2ncnc3sc4c(c23)CCCC4)cc1` gave TDP1 cell CPT 3.3µM, TGFb SMAD3 inh inactive, TDP1 cell noCPT 0.029µM, S2 tox inactive, HepG2 viability inactive and ATXN2 expr inh inactive.
For COc1ccccc1C(=O)N1CCN(Cc2c[nH]c3ccccc23)CC1 the results were TDP1 cell CPT 15µM, TGFb SMAD3 inh inactive, TDP1 cell noCPT 16µM, S2 tox inactive, HepG2 viability inactive and ATXN2 expr inh inconclusive.
Cn1c(=O)[nH]c(=O)c2c1nc(N1CCOCC1)n2CCCSc1ncccn1 was read as TDP1 cell CPT inactive, TGFb SMAD3 inh inactive, TDP1 cell noCPT inactive, S2 tox inactive, HepG2 viability inactive and ATXN2 expr inh inactive.
Cc1ccccc1Cn1ccc(NC(=O)c2cnn3c(C(F)(F)F)cc(-c4ccco4)nc23)n1 was read as TDP1 cell CPT inconclusive, TGFb SMAD3 inh inactive, TDP1 cell noCPT 14.6µM, S2 tox inactive, HepG2 viability inactive and ATXN2 expr inh inactive.
`COc1cc2c(NC3CCN(C)CC3)nc(N3CCCN(C)CC3)nc2cc1OCCCCN` gave TDP1 cell CPT inconclusive, TGFb SMAD3 inh inconclusive, TDP1 cell noCPT inconclusive and HepG2 viability inactive.
For CC(=O)OCC(NC(=O)C(Cc1ccccc1)NC(=O)OC(C)(C)C)C1OC(n2cc(C)c(=O)[nH]c2=O)C(OC(C)=O)C1OC(C)=O (stereo unspecified) the results were TGFb SMAD3 inh inactive and HepG2 viability inactive.
COc1ccc(C2CC(=O)N(C)c3ccccc3S2)cc1OC (stereo unspecified) was read as TDP1 cell CPT 21µM, TGFb SMAD3 inh inactive, TDP1 cell noCPT inconclusive, S2 tox inconclusive, HepG2 viability inactive and ATXN2 expr inh inactive.
`O=C(O)Cn1c2ccccc2c2n[nH]c(=S)nc21` gave TDP1 cell CPT inactive, TGFb SMAD3 inh inactive, TDP1 cell noCPT inactive, S2 tox inactive, HepG2 viability inactive and ATXN2 expr inh inactive.
`COC(=O)c1cc(S(=O)(=O)NCCc2sccc2C)c[nH]1` gave TDP1 cell CPT inactive, TGFb SMAD3 inh inactive, TDP1 cell noCPT inactive, S2 tox inactive, HepG2 viability inactive and ATXN2 expr inh inactive.
